Screening results as filed in PubChem BioAssay.
The list is not random: actives were taken first. Their share in the collection is about 2.4%.
Pol beta inh: DNA polymerase beta (human) inhibition. AID 485314. Pol beta primer extension/strand displacement, fluorescence kinetic. 340,000 tested, 1.3% active. P06746. Potency, µM (highest dose often 114 µM), hits mostly inhibitors
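Pol beta (10 nM) and compounds were preincubated 15 min at room temperature, then 50 nM substrate (final) started primer extension/strand displacement. Reads were taken at 0 and 10 min; concentration-response data were fitted to a four-parameter Hill equation.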
POLH inh: inhibitors of human DNA polymerase eta; Q9Y253; recombinant Pol eta, fluorescent DNA replication assay; Potency, µM (doses to about 114 µM), most hits filed as inhibitors; 390,000 tested, 1.2% active
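Fluorescent replication assay: 50 nM final substrate added after a 15 min room-temperature compound preincubation with 10 nM enzyme. Signal taken at 0 min and again at 10 min.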
POLI inh: inhibitors of human DNA polymerase iota; Pol iota fluorescent replication assay, 10 min; Potency, µM (highest dose often 115 µM), most hits filed as inhibitors; 390,000 tested, 1% active
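Fluorescent replication assay read twice, at 0 min and 10 min after adding 50 nM (final) substrate. Enzyme (10 nM) and compounds were first incubated 15 min at room temperature; enzyme-free buffer wells were negative controls.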
FEN1 inhibitor: human FEN1 inhibition; AID 588795; 390,000 tested, 0.35% active; Potency, µM (doses to about 114 µM), actives largely listed as inhibitors; Recombinant FEN1 flap cleavage, fluorescence, 15 min; note: nearly all actives have a fitted effect of over 65% in size
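Read-out was taken twice, immediately and after 15 min, following addition of 50 nM substrate to 10 nM FEN1 that had sat with test compound for 15 min at room temperature. Curves came from a four-parameter Hill model.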
POLK inh: blocks human DNA polymerase kappa activity; Q9UBT6; Potency, µM (series often up to 107 µM), actives largely listed as inhibitors; 400,000 tested, 0.53% active; AID 588579; purified Pol kappa, fluorescent DNA synthesis assay, 10 min
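Readout: fluorescence, taken kinetically at 0 and 10 min. Conditions: 10 nM Pol kappa, 15 min RT compound preincubation, 50 nM substrate final. Controls: enzyme-free buffer wells.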
WRN inhibitor: WRN helicase (human) inhibition | 360,000 tested, 0.46% active | AID 651768 | Q14191 | Potency, µM (doses to about 114 µM), usual class: inhibitors | WRN helicase unwinding, fluorescent forked duplex, kinetic; note: nearly all actives have a fitted effect of over 55% in size
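Enzyme (20 nM final) and test compound sit together 15 min at room temperature before substrate addition. Substrate is a single-forked duplex oligonucleotide (100 nM) labelled with fluorophore and quencher, with 2 mM ATP; helicase unwinding raises red fluorescence, read kinetically.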
Large screens that a line does not name were inactive; ! = not active in a repeat. Calls come from the whole dose curve; as a rule, active = well fitted curve in the direction sought with a large enough effect; inconclusive = small, poorly fitted or top-dose-only effect, or another doubt; inactive = no such curve, though single readings can be large; an effect the other way counts as inactive or inconclusive.

Cc1ccc(NC(=O)CN(C)C(=O)CCC(=O)c2cccs2)cc1	Pol beta inh 18µM, POLH inh inconclusive, POLI inh inconclusive
CCn1nc(-c2ccccc2)c(-c2ccccc2)c(C(=O)Nc2nc(C)c(C(C)=O)s2)c1=O	POLI inh inconclusive (no result: WRN inhibitor)
COc1cccc(-c2nc(SCC(=O)Nc3nc(-c4ccccc4)c(C)s3)[nH]c(=O)c2C#N)c1	Pol beta inh inconclusive, POLH inh 79µM, POLI inh inconclusive
CCOC(=O)c1c(C)nc(C)c(C(=O)OCC)c1-c1ccc(OC)cc1	Pol beta inh 0.159µM!
CC(=O)Nc1c(O)nc(SCC(=O)Nc2nnc(CC(C)C)s2)[nH]c1=O	none
O=C1CCC/C1=C/Nc1ccc2c(c1)OCO2	Pol beta inh 25.1µM
O=c1c2c3nc4ccccc4nc3n(/N=C/c3ccco3)c2ncn1CCC1=CCCCC1	Pol beta inh 28µM, POLH inh inconclusive, POLI inh 22µM, POLK inh inconclusive, WRN inhibitor inconclusive
COc1ccc(-n2c(=O)c3c4c(sc3n3c(SC(C)C)nnc23)COC(C(C)C)C4)cc1 (stereo unspecified)	none (no result: WRN inhibitor)
Cn1cc(C(=O)N2CCN(c3cccc(Cl)c3)CC2)c(=O)c2cc(S(=O)(=O)N3CCCC3)ccc21	none (no result: WRN inhibitor)
COCCCN(C(=O)c1cc2c(s1)CCC2)c1c(N)n(Cc2ccccc2)c(=O)[nH]c1=O	Pol beta inh 12.6µM, POLH inh inconclusive, POLI inh 31.6µM, POLK inh inconclusive, WRN inhibitor inconclusive
COc1cc2nc(Cl)nc(NC(C)C)c2cc1OC	none (no result: Pol beta inh, POLH inh, WRN inhibitor)
CC#CCOC(=O)C1=CCCN(C)C1	none (no result: Pol beta inh, POLH inh, POLI inh, FEN1 inhibitor, WRN inhibitor)
COc1cc(/C=C/C(=O)O)cc(S(=O)(=O)NCc2ccco2)c1OC	none
CCc1c(O)cc(=O)n(-c2ccccc2)c1-c1ccccc1	Pol beta inh 22.4µM, POLH inh 31.6µM, POLI inh inconclusive, FEN1 inhibitor inconclusive, WRN inhibitor inconclusive
O=C(N/N=C\c1ccc(Br)o1)C1COc2ccccc2O1 (stereo unspecified)	Pol beta inh 35.5µM, POLH inh 44.7µM, POLI inh 44.7µM
O=C(NNC(=O)c1ccccc1Cl)c1ccccc1Cl	Pol beta inh 89.1µM
O=c1c2ccccc2nc2c3ccccc3c(NCc3cccnc3)nn12	none
Nc1nc(=S)[nH]c2n[nH]nc12	POLI inh 40µM (no result: Pol beta inh, POLH inh, WRN inhibitor)
COc1ccc(Cn2c3nc4ccccc4nc3c3c(=O)n(Cc4ccco4)c(C)nc32)cc1	Pol beta inh 10µM (no result: POLH inh, POLI inh, FEN1 inhibitor, POLK inh, WRN inhibitor)
O=C(Nc1ccc(Br)cc1)c1csc(-c2ccncc2)n1	WRN inhibitor inconclusive
CO[C@]1(NC(=O)C(C(=O)O)c2ccc(O)cc2)C(=O)N2C(C(=O)O)=C(CSc3nnnn3C)COC21 (stereo partly specified)	none (no result: Pol beta inh, POLH inh, POLI inh, FEN1 inhibitor, WRN inhibitor)
COc1ccc(OC)c(/C=C/c2cc3ccccc3cn2)c1	FEN1 inhibitor inconclusive (no result: Pol beta inh, POLH inh, WRN inhibitor)
CC/C(C)=N/Nc1nc(-c2cc3cccc(OC)c3oc2=O)cs1	POLH inh 50µM, POLI inh 50µM, POLK inh inconclusive, WRN inhibitor inconclusive
O=C(OCC(=O)N1CCN(C(=O)c2ccco2)CC1)c1ccc(S(=O)(=O)N2CCCCC2)cc1	Pol beta inh inconclusive
Cc1cc(F)ccc1NC(=O)C1CCC(CNS(=O)(=O)c2ccc3c(c2)CCCC(=O)N3)CC1 (stereo unspecified)	none (no result: WRN inhibitor)
N#Cc1c(NC(=O)c2ccccc2Cl)n(Cc2ccccc2)c2nc3ccccc3nc12	Pol beta inh 71µM, POLH inh 35µM, POLI inh 20µM, FEN1 inhibitor inconclusive, WRN inhibitor inconclusive
Cc1ccc(NC(=O)C2CCCN(c3nnc(-n4c(C)ccc4C)s3)C2)cc1Cl (stereo unspecified)	none (no result: POLH inh, WRN inhibitor)
CCOC(=O)c1c(N)n(C2CC(C)(C)NC(C)(C)C2)c2nc3ccccc3nc12	Pol beta inh 28µM, POLI inh inconclusive
CCOc1ccc2nc(NC(=O)CSc3nc(-c4ccccc4)c(C#N)c(=O)[nH]3)sc2c1	POLH inh 50µM, POLI inh inconclusive, WRN inhibitor inconclusive
Cc1ccc2cc3cc(C(=O)NCc4ccco4)oc3nc2c1	Pol beta inh 79.4µM, POLH inh inconclusive, POLI inh inconclusive, POLK inh inconclusive, WRN inhibitor inconclusive
O=[N+]([O-])c1ccc(C(c2sc3nc(-c4ccco4)nn3c2O)N2CCN(c3cccc(Cl)c3)CC2)cc1 (stereo unspecified)	POLH inh inconclusive (no result: WRN inhibitor)
c1nc(NCCN2CCOCC2)c2cc(-c3ccc4c(c3)OCO4)ccc2n1	none (no result: Pol beta inh, POLH inh, POLI inh, FEN1 inhibitor, WRN inhibitor)
O=C(c1cc2nc(C3CC3)cc(C(F)F)n2n1)N1CCOCC1	Pol beta inh 50µM, POLH inh 13µM, POLI inh inconclusive, POLK inh 79µM, WRN inhibitor inconclusive
Cc1ccnc(NC(=O)CCC(=O)c2cccs2)c1	POLH inh inconclusive, POLI inh 20µM, POLK inh inconclusive (no result: Pol beta inh)
COc1cccc2cc(-c3csc(CCn4nc(C)cc4C)n3)c(=O)oc12	POLH inh inconclusive
COc1ccccc1NC(=O)c1cnn(-c2ccccc2)c1-n1cccc1	none (no result: WRN inhibitor)
CS(=O)(=O)c1ccc(/C=C2\C=Cc3ccccc32)cc1	none (no result: Pol beta inh, POLH inh, WRN inhibitor)
COC(=O)c1ccc(-c2ccc(/C=N/N3C(=O)C4C5C=CC(CC5)C4C3=O)o2)cc1 (stereo unspecified)	Pol beta inh inconclusive
Cc1ccc(-n2ncc(C(=O)NCc3ccco3)c2C2CCN(C(=O)OC(C)(C)C)CC2)c(C)c1	none (no result: WRN inhibitor)
Cc1ccc(N=Nc2c(=O)[nH]n3c(=O)cc(C)[nH]c23)cc1	Pol beta inh 0.89µM, POLI inh inconclusive
CC(=O)NN1C(=O)/C(=C\c2ccc(Br)o2)SC1=S	Pol beta inh 28µM, POLH inh 25µM, POLI inh inconclusive, POLK inh inconclusive
CCc1cccc(NC(=O)CCc2nc3sc4c(c3c(=O)[nH]2)CCCC4)c1	POLH inh 31.6µM, POLI inh 17.8µM, POLK inh inconclusive (no result: Pol beta inh)
Cc1nc2c(c(=O)n1Cc1ccccc1Cl)c1nc3ccccc3nc1n2Cc1ccco1	Pol beta inh 20µM (no result: POLH inh, POLI inh, FEN1 inhibitor, POLK inh, WRN inhibitor)
COc1ccccc1N1CCN(CC2CN3C(=O)N(C)c4ccccc4C3=N2)CC1 (stereo unspecified)	none (no result: Pol beta inh, POLH inh, POLI inh, FEN1 inhibitor, WRN inhibitor)
COc1ccc(Cn2c(C(=O)O)c(CNC3CCCCC3)c3ccc(C)cc32)cc1	none (no result: WRN inhibitor)
COc1cc(OC)c(/C=C2\SC(=O)N(CC(=O)Nc3ccccc3F)C2=O)c(OC)c1	none
